# Vif inh: HIV Vif inhibition; HEK293T cells, Vif self-association by quenched fluorescence, imaging, 24 h; inhibition, % at 7.49 µM; hit rate 0.35% among 340,000; AID 602346; in the data active = inhibition above about 50%, passing the limit was not always enough
# dFosB act-1: enhances mouse delta FosB homodimer DNA binding. P13346. purified delta FosB, TAMRA-CDK5 oligo fluorescence polarization; percent of positive-control signal above neutral wells. activation, % at 25 µM. hit rate 0.99% among 340,000. AID 493131;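 active = mean activation above about 17%, with every replicate also reaching it, limit read from the data, passing the limit was not always enough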
# INS-1E GSIS act: GLuc luminescence reporter in INS-1E cells, primary screen for activators of glucose-dependent secretion of insulin | INS-1E GLuc reporter insulin secretion, 2-3 h | hit rate 0.61% among 370,000 | activation, % at 16.6 µM;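 active = lowest replicate activation of at least 40%, so every replicate reaches that level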;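 also: 0% = median of neutral control wells and 100% = median of IBMX positive control wells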
# A1 inh: inhibitors of the anti-apoptotic protein A1, read as caspase activation; MEF A1-2A-BIM cells, Caspase-Glo 3/7 luminescence, 3 h; percent of clofoctol response, vehicle zero; caspase activation, % (test concentration not listed); hit rate 0.066% among 330,000;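 active = over half of replicate activation scores above 10%, or exactly half above 10 with the replicate mean above 10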
# Neddyl block: inhibitors of human cullin neddylation. inhibition, % at 25 µM. AID 651699. TR-FRET cullin neddylation, biochemical. hit rate 0.58% among 360,000; in the data active = inhibition above about 36%
# Target sequence (P61081 whole entry, looked up): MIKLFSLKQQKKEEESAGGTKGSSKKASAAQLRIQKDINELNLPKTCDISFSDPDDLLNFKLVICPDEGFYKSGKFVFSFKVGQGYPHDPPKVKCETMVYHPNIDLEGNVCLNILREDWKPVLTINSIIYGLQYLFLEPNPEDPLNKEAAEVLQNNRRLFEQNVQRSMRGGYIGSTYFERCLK
# Target sequence (Q13564 whole entry, looked up): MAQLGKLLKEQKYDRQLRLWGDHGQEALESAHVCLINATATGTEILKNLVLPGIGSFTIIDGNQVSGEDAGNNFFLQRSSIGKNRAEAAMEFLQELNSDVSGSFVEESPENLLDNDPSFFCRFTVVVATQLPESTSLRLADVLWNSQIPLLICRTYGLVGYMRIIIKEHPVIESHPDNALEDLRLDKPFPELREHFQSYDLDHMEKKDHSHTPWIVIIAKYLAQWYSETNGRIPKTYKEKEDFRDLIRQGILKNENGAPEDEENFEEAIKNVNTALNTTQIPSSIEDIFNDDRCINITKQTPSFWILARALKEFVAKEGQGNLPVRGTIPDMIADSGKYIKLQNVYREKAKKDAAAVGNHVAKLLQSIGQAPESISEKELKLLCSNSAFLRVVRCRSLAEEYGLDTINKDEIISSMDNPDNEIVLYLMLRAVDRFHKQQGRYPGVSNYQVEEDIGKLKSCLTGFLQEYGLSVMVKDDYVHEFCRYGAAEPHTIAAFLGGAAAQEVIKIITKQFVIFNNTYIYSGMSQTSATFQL
# dFosB act-2: delta FosB (mouse) homodimer activation | shares compounds with dFosB act-1 | purified delta FosB, TAMRA-CDK5 oligo fluorescence polarization; normalised: neutral wells 0, positive control 100 | activation, % at 24.9 µM | 2,400 tested, under 10 active;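 active = highest replicate activation at or above 34% and every replicate reaching that threshold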;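 also: higher polarization means more probe DNA bound by delta FosB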
# An asterisk follows results filed as active; ? = inconclusive; · = no result given. A selection: hits, their analogues and other compounds. The true share with any hit is near 1.9%.
SMILES,Vif inh,dFosB act-1,INS-1E GSIS act,A1 inh,Neddyl block,dFosB act-2
C[C@@H]1CC=CC[C@@H](c2ccc3c(c2)OCO3)NC(=O)[C@@H](C)N(C)C(=O)c2ccccc2O1 (mixture of isomers),·,·,-15.8,·,·,·
O=C(Nc1ccc2oc(-c3cccnc3)nc2c1)c1ccc2c(c1)OCCO2,-3.4,32.9*,42.9*,-0.5,9.7,2.0
COc1ccc(NS(=O)(=O)c2ccc(O)c(NC(=O)c3ccc(S(=O)(=O)N4CCCC4)cc3)c2)cc1,-4.1,20.3*,-24.6,0.6,6.3,-0.2
COc1ccc(-c2nc3ccccc3c(=O)n2CCCN2CCOCC2)cc1,11.7,-2.2,8.0,0.5,6.0,·
O=C(CSc1nc2ccccc2c(=O)n1-c1ccccc1)c1c[nH]c2ccccc12,3.3,28.6*,0.3,0.0,-98.9,4.8
O=C(CSc1nc2[nH]ncc2c(=O)[nH]1)Nc1ccc(OC(F)(F)F)cc1,5.4,19.1*,1.2,0.2,7.6,-2.0
Cc1cc2ccccc2c(=O)n1CC(=O)Nc1ccc2c(c1)OCCO2,·,18.8*,·,0.1,-1.9,0.4
Cc1cc(C)c2nc(N(CCN(C)C)C(=O)c3ccc4ccccc4c3)sc2c1,3.8,21.0*,-16.4,-0.8,8.3,5.7
CC(=Nc1ccc(Br)cc1)c1sc2ccccc2c1O,-1.3,-1.1,-12.6,-3.8,·,·
O=C(CCCn1c(=O)[nH]c2ccc(Br)cc2c1=O)NCc1ccc(Cl)cc1,8.6,99.8*,17.2,0.9,-158.0,0.3
C[C@@H]1CN([C@H](C)CO)C(=O)c2cc(C#C[C@@H](C)O)cnc2O[C@H]1CN(C)C(=O)CN1CCOCC1,·,·,20.9,·,·,·
CCOc1cc(CNCCCN2CCOCC2)cc(Br)c1OCc1ccccc1Cl,9.5,20.7*,-0.4,0.6,3.6,0.6
Cc1cc(C)c(C)c(C(=O)COC(=O)CNC(=O)CN2C(=O)c3ccccc3C2=O)c1C,-2.0,43.2*,7.0,-0.7,-2.6,?
C/C=C/c1ccc([C@H]2[C@@H](CO)N(C(=O)C3CC3)C23CN(C(=O)NC(C)C)C3)cc1,·,·,2.7,·,·,·
Cc1cc(NC(=O)CSc2nc(CCC3CCCC3)nc3ccccc23)no1,-13.4,47.4*,·,-0.6,-227.2,-4.5
CN1CCN(C(=O)[C@H]2[C@H](CO)[C@H]3Cn4c(ccc(-c5cncnc5)c4=O)[C@H]3N2CC2CC2)CC1,·,·,-1.9,·,·,·
CC(C)[C@@H]1COCc2cn(nn2)CC[C@@H](Cc2ccc(Cl)cc2)C(=O)N1,·,·,1.4,·,·,·
c1ccc(CC2CCN(C3=Nc4cccc5cccc3c45)CC2)cc1,9.2,23.0*,·,0.3,17.5,-4.5
CC(=O)N1CCN(C2=Nc3cccc4cccc2c34)CC1,·,17.3*,·,-0.1,34.0,0.9
COCCn1c(SCC(=O)c2c(N)n(C3CC3)c(=O)[nH]c2=O)nnc1-c1ccc(Cl)cc1,-1.9,20.6*,-1.1,1.0,-60.8,0.7
Cc1cccc(C)c1NC(=O)CSc1nc(C2CC2)nc2ccccc12,11.1,20.3*,-5.3,0.5,-19.0,5.4
COc1ccc(C)cc1NC(=O)CNC(=O)Cn1ccc2ccccc2c1=O,9.1,47.1*,4.4,-0.9,-0.5,-1.2
Cc1ccc(NC(=O)Cn2nnc(C(=O)NCc3ccc(Cl)cc3)c2N)cc1F,2.8,76.9*,1.7,0.0,-11.0,0.7
O=C(Nc1c(C(=O)c2ccccc2)oc2ccccc12)c1cc(-c2ccccc2O)n[nH]1,2.0,2.3,5.8,-0.1,25.9,·
C[C@@H]1CN([C@@H](C)CO)C(=O)c2cccc(NC(=O)C3CCOCC3)c2O[C@H]1CN(C)C(=O)Nc1ccc(C(F)(F)F)cc1,·,·,-0.8,·,·,·
SMILES,Vif inh,dFosB act-1,INS-1E GSIS act,A1 inh,Neddyl block,dFosB act-2
O=C(Nc1ccc2oc(-c3ccccc3)nc2c1)c1ccc2c(c1)OCCO2,-9.3,41.6*,·,0.2,36.7,2.9
Cc1ccc(C)c(-n2nnnc2SCC(=O)c2ccc3c(c2)NC(=O)CO3)c1,-20.5,67.9*,·,-0.7,-40.7,0.7
O=C(COC(=O)c1ccccc1F)Nc1ccc2c(c1)OCCO2,6.8,1.1,2.0,·,2.1,·
COc1ccc(S(=O)(=O)N(C)C[C@H]2Oc3ccc(NC(=O)Nc4ccc5c(c4)OCO5)cc3C(=O)N([C@H](C)CO)C[C@H]2C)cc1,·,·,-9.9,·,·,·
CCC(=O)N1C[C@@H](C)[C@@H](OC)CN(C)C(=O)c2cc(NC(=O)C3CC3)ccc2OC[C@@H]1C,·,·,7.7,·,·,·
Cc1nn(C)cc1NC(=O)C[C@H]1CC[C@@H]2[C@@H](COc3ccc(NC(=O)Nc4cccc(Cl)c4)cc3C(=O)N2C)O1,·,·,-5.8,·,·,·
O=C(Cn1cnc2ccccc21)Nc1ccc(SC(F)F)cc1,-26.5,-1.7,-21.9,1.4,11.0,·
CCSc1nnc(NC(=O)c2ccc3c(c2)OCO3)s1,·,6.7,9.6,-7.5,12.9,·
C[C@@H]1CCCCO[C@H](CN(C)C(=O)CCC(F)(F)F)[C@H](C)CN([C@@H](C)CO)C(=O)c2cc(NC(=O)c3ccncc3)ccc2O1,·,·,11.5,·,·,·
O=C(Nc1ccnn1C1CCN(C2CCCC2)CC1)c1ccccc1Cl,11.4,-2.2,14.0,-1.8,6.0,·
CC(=O)NC[C@@H]1[C@H](c2ccc(-c3cccc(F)c3)cc2)[C@@H](CO)N1C(C)=O,·,·,-1.0,·,·,·
COc1ccccc1-c1cc(C(F)(F)F)nc(S(=O)(=O)CCCC(=O)NCc2ccc(F)cc2)n1,23.9,-13.1,12.1,1.0,29.1,·
CN(C)c1nc(N/N=C\c2ccc(Cl)c([N+](=O)[O-])c2)nc(Nc2ccc(F)cc2)n1,·,118.3*,·,-0.7,-2.8,-16.6
COc1cc(NC(=O)COc2ccccc2Cl)ccc1NC(=O)c1cccs1,0.0,-6.4,4.2,0.9,·,·
O=C(C[C@@H]1CC[C@@H](NC(=O)c2ccncc2)[C@H](CO)O1)NCC1CC1,·,·,4.8,·,·,·
O=C(CCn1c(=S)[nH]c2ccccc2c1=O)Nc1cccc(Cl)c1,-6.8,47.1*,-5.8,-0.3,-67.2,2.7
COc1cccc(NC(=O)CSc2nc(C3CC3)nc3ccccc23)c1,16.1,4.2,10.9,0.3,-22.5,·
COc1ccc(NC(=O)Cn2nnc(C(=O)NCc3ccc4c(c3)OCO4)c2N)cc1,-0.3,6.8,0.8,-1.2,7.4,·
CN(Cc1ccccc1)c1nc2c(c(=O)[nH]c(=O)n2C)n1Cc1ccccc1F,0.9,-2.7,38.9,-1.1,5.0,·
O=C(CSc1nc(C2CC2)nc2c1cnn2-c1ccccc1)Nc1c[nH]c(=O)[nH]c1=O,-2.1,127.4*,16.4,-0.2,0.0,2.7
COc1ccc(/C=C2\SC(=O)N(CCCC(=O)Nc3ccc(C(=O)O)cc3)C2=O)cc1OC,-4.1,-7.9,-7.7,0.8,-9.5,·
COc1cccc(NC(=O)C[C@H]2CC[C@@H]3[C@@H](COc4ccc(NC(=O)c5ccccc5F)cc4C(=O)N3C)O2)c1,·,·,-8.5,·,·,·
Cn1c(-c2ccc(F)cc2)cnc1SCC(=O)Nc1ccccc1,-7.1,-6.4,-0.9,-0.9,-2.0,·
O=C(/C=C/c1cccs1)Nc1nccs1,-13.9,0.7,2.9,-8.0,35.3,·

# Screens as filed in PubChem.
